Data from the supplement of paper PMC6555819.

These sequences were tested on VDR:RXRa (NR concentration 270 nM, RXRa partner concentration 90 nM) (assay: PBM binding z-score (relative to random genomic background probes); higher = stronger binding; sequences stand for … in GC…GCGATTGACAGCGTAGAATGAAGG).
Protocol: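 Protein-binding microarray (Agilent 4x180K custom design, double-stranded 60-nt probes: 5' GC cap, 34-nt variable region, 24-nt constant primer region; full probe sequence given). Purified or IVT nuclear receptor:RXRα heterodimers (3:1 NR:RXRα, mostly 270:90 nM) or homodimers were incubated for 1 h in PBS with 2% milk and no ligand, then detected with Alexa488 antibodies. Fluorescence from o1-orientation probes (~5 replicates averaged) was converted to z-scores against 500 random hg19 background probes. Variable regions are seed direct-repeat (DR0–DR5) sites, all their single-nucleotide variants and half-site ablations.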

Sequence	PBM binding z-score
CCTGCGAGGTCAATGGTCAGCTAAAGCAGCTCGC	4.73
CCTACTGGGCCACGAAAGGTCATTCATTCAGTGA	4.43
GGAACGAGGGCAAAGTAGATAGCATCTGTCGACG	0.414
TCTATTAGTTGATTACGGCAACCGAAACAGCGGA	0.738
TAGCCTAGGTAATGCGGGCCAGTATAGTGTCGGC	-0.839
CAAACTAGGTCAAGAGGTTAAAGTCCGCTTCCCG	4.18
CGAACTAGGTCATTGACAGGACAGTCAATAGTAA	2.29
CCTCGCAGGACAGAAGGTCAGAGCTGTCCGCTTT	0.93
GCAGACAGGTGAAACGCAGGTAACACAGGGTGGC	-0.439
GATTCAGGGTCAAGGCCAGAGTACGCGTATTGAT	4.89
CATACTGGGCCAAAGGTCATTGATTCCAATGCTC	5.1
AGAACGAGGGCAATGAGTTGATATCACGGGTGGC	5.09
CCTATTAGTTGACCATCAGGGCAACCGAAGCTCG	0.508
CAAACTAGGTCACGAATGGTCAAAGTCGAATGAC	3.05
GCTTTTAGATCAAGGTTAAGAAAGACTAAGCTAA	0.374
CCTAATGGGCCAAAAAGGTCATTGATGCCGATAA	5.11
ATCGAAAGGTCGGAGGTGAGTATACCCACCCGAA	1.75
ACTAGGAGGCCAAGTTTGGGTCACTCAAACAAAG	1.08
ATATGTAGGTTAGCTGTGGTCATTCAGACTAGGC	0.859
TTACCAAGGTGAAAGGTCGTTCATGCACGCCTTG	3.53

Sequence	PBM binding z-score
AGAATGAGGTTACCAAAGCTCAGGGAAACGCTTG	0.99
CCGACTGGGGCAGCAAGGTTACCATACCATCCGG	1.25
ATCTCTAGGCAAAAGTTCAGTGAATCCCGAGGAT	0.715
CCGACTGGGGCTAAGGTTACCATACTCAGTACGA	0.0865
CTTGAAAGGTCGTGCTCAGGTGAGTATACCAAAC	3.55
AATAGAGGGTCACTAGGCCAGAGTAGGTACGAAT	2.75
TCTAGCAGGCCAGAGAGTCACTCAAGAGGTACGG	-0.279
CCTAGTTGGTCAGGAGGGCACACACCGGATATGA	0.458
CCTAGCAGGCCAGGGTCACTCAAGCATTTCGCTT	2.48
ATCGAAAGGTCGTGAGGGGAGTATACAGAAAGGC	3.55
CGTCCAAGGTCGGCAGGTCAGTGAAAGCGACGTG	1.28
ATCTCTACGTAAAAGTTCAGTGAATCCCGAGGAT	1.1
ATCTCTAGGTAAAGTTCAGTGATAGATCGATAGA	1.47
TATATAGGGTCAAAGGCCAGAGTACGAATGTCGA	4.75
AGAATGAGGTTATTAAGATCAGGGACTTGCGGTC	2.47
GATACAGGGTCAGCTAGAGGCTAGAGTATGGAAA	2.67
CCAGACAGGTGAAATGTAACTCAGTCTGGTACGC	0.0659
TCATATAGGTAATACAGCTGAAAGTCGGCATCTA	0.891
CTCTAAAGGTCGTGCTCAGGTGAGTATACCAAAC	3.27
CAAACTAGGTCAAGAGGTAAAAGTCCGCTTCCCG	2.17
